From PubChem BioAssay
Most compounds without a hit are left out; they make up all but 18% or so of the library.
TDP1 inh – inhibitors of human tyrosyl-DNA phosphodiesterase TDP1 | Q9NUW8 | recombinant TDP1, AlphaScreen DNA substrate cleavage | Potency, µM (doses to about 130 µM), inactives show top-dose activity change, negative = inhibition, actives largely listed as inhibitors | 0.28% of 350,000 active | AID 485290; note: potency is the fitted concentration of half-maximal effect; % is set by controls: 0 for no effect and ±100 for the full control effect; nearly all actives have a fitted effect of over 40% in size
Target sequence (Q9NUW8 whole entry, looked up): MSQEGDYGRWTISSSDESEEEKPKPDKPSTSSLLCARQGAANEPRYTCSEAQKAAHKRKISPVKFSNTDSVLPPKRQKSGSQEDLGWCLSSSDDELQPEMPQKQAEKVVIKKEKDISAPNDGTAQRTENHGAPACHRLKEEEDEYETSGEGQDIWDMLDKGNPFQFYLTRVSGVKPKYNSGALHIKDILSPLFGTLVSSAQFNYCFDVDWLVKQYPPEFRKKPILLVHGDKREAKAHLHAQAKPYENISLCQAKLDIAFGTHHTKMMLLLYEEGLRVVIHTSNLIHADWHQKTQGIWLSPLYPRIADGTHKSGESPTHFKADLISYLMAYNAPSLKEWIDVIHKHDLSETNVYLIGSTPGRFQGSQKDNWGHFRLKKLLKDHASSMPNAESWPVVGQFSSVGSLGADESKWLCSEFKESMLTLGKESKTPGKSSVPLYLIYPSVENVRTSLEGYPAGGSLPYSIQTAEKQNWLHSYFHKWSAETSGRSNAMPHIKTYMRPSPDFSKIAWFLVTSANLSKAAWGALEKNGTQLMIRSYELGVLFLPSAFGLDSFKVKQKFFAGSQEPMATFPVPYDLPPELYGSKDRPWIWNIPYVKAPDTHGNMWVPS
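Compounds were preincubated with Tdp1 (1 nM final) for 15 min at room temperature before substrate (15 nM final) started a 5 min reaction; beads (10 ug/ml final) were then added for 10 min before AlphaScreen detection.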
TGFb SMAD3 inh – inhibitors of TGF-b signaling; HepG2 CAGA-GFP TGF-b/SMAD3 reporter, GFP fluorescence, 18 h; TGF-beta stimulated, 500 pg/mL final; Potency, µM (titrated, usually from 46.1 µM), inactives show at the top dose activity, negative = inhibition, hits mostly inhibitors; 1.2% of 410,000 active; note: potency is the fitted concentration of half-maximal effect; % is set by controls: 0 for no effect and ±100 for the full control effect; nearly all actives have a fitted effect of over 65% in size
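First, reporter cells (HEPG2 CAGA-GFP) rested 2 h at 37 degrees C. Next, compounds were pinned in and TGF-beta added to 500 pg/mL final. After 18 h, GFP was imaged per cell and summed per well.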
DT40 TDP1 no CPT – qHTS for Inhibitors of human tyrosyl-DNA phosphodiesterase 1 (TDP1): qHTS in cells in absence of CPT; Potency, µM (highest dose often 46.2 µM), inactives show at the highest dose activity change, negative = growth inhibition, usual class: inhibitors; 15% of 420,000 active; DT40 Tdp1-/- hTDP1 cells, no CPT, ATP luminescence, 48 h; AID 686978, 2013; note: potency is the fitted concentration of half-maximal effect; % is set by controls: 0 for no effect and ±100 for the full control effect; nearly all actives have a fitted effect of over 55% in size
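Camptothecin absent (DMSO only). Human TDP1-complemented DT40 knockout cells, 400 cells/well, 37 °C for minimum 48 hr; ATP measured via CellTiter-Glo, 30 min dark incubation, luminescence.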
HepG2 tox – kills HepG2 cells in TGF-b inhibitor counter-screen. AID 588856. Potency, µM (doses to about 46.1 µM), for inactives: top-dose activity change, negative = cytotoxicity, usual class: cytotoxic. 0.76% of 410,000 active. HepG2 CAGA-GFP viability, ATP luminescence, 18 h; note: potency is the fitted concentration of half-maximal effect
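HepG2 CAGA-GFP cells (1000/well, DMEM with 1% FBS) received compound, then TGF-beta at 500 pg/mL final, and were incubated 18 hours at 37 degrees C. Viability was read by CellTiter-Glo luminescence. Media-only wells were set as complete cell-killing and DMSO as no toxicity.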
DT40 TDP1 CPT – growth inhibition of DT40 Tdp1-/-;hTDP1 cells with camptothecin (screen for TDP1 inhibitors); chicken DT40 Tdp1-/-;hTDP1 cells + 20 nM CPT, ATP luminescence, 48 h; Potency, µM (doses to about 46.2 µM), inactives show at the highest dose activity change, negative = growth inhibition, usual class: inhibitors; 12% of 420,000 active; AID 686979; note: potency is the fitted concentration of half-maximal effect; % is set by controls: 0 for no effect and ±100 for the full control effect; nearly all actives have a fitted effect of over 55% in size
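Chicken DT40 Tdp1-/- cells stably complemented with human TDP1 were seeded at 400 cells/well in medium containing 20 nM camptothecin, exposed to pin-transferred compounds, and grown at 37 °C for at least 48 hr. Viability was read as ATP luminescence.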
IL-1B inflam inh – inhibitors of inflammasome signaling (IL-1 beta secretion); THP-1 LPS/ATP IL-1B secretion, AlphaLISA, 16 h; active compounds read low; activity change, % at 57.5 µM; 4.7% of 360,000 active; AID 743279; in the data active = activity change below about -50%; inconclusive = mostly about -30% to -49%; note: % is set by controls: 0 for no effect and ±100 for the full control effect
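THP-1 cells pretreated 1 hr with compounds (up to 57.5 uM final), then stimulated with LPS (250 ng/mL final) plus ATP (1.25 mM final); secreted IL-1B measured by AlphaLISA after 16 hr, decreased signal indicating inhibition.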
Active calls of the source: *; ? = inconclusive; . = not tested or not shown; [ ] = another dose, or the depositor's remark. Unless noted, calls come from the whole dose curve; as a rule, active = well fitted curve in the direction sought with a large enough effect; inconclusive = small, poorly fitted or top-dose-only effect, or another doubt; inactive = no such curve, though single readings can be large; an effect the other way counts as inactive or inconclusive.

SMILES	TDP1 inh	TGFb SMAD3 inh	DT40 TDP1 no CPT	HepG2 tox	DT40 TDP1 CPT	IL-1B inflam inh
O=S(=O)(NCCCN1CCN(c2ccccc2F)CC1)c1cccc2cccnc12	4%	-7%	?	-15%	?	2
c1ccc2c(c1)OCC(c1nn3c(Cn4nnc5ccccc54)nnc3s1)O2 (centres undefined)	.	?	?	-61%	26µM*	-18
CC(C)N1CCN(C(=O)c2cnn(-c3nccc(-c4ccc5c(c4)OCO5)n3)c2-c2ccco2)CC1	.	.	?	.	-1%[9.04 µM]	.
CCNC(=O)C1(C)CCCN(C(=O)c2oc3ccccc3c2C)C1 (centres undefined)	.	-12%	6%	-4%	-6%	12
CCCn1cc(CN2CCC(Cc3cccc(F)c3)(C(=O)OCC)CC2)c(C)n1	-1%	-28%	?	-25%	?	10
O=C(Nc1ccc(Cn2ccnc2)cc1)c1cccc(C(F)(F)F)c1	1%	-13%	-17%	-18%	-24%	-54*
N#Cc1ccccc1S(=O)(=O)N1CCN(c2nc(-c3ccccc3)nc3ccccc23)CC1	1%	2%	11µM*	3%	16µM*	4
Cc1ccc(NC(=O)c2cc(C)n(-c3cccc(C)c3)c2C)cc1	4%	-3%	21µM*	-28%	?	-66*
O=C(NCCO)c1cccc(-c2cnc3c(Nc4cccc(OC(F)(F)C(F)F)c4)nccn23)c1	.	?	?	-58%	?	?
Cc1cc(=O)oc2cc(OCC(=O)NCCc3c[nH]c4ccc(F)cc34)ccc12	-17%	8%	13%	6%	-18%	-25
O=C(O)/C(=C\c1cccc(OCc2ccccc2)c1)c1ccc(F)cc1	.	-1%	8%	-17%	-3%	43
COc1cc(/C=N/n2c(C)n[nH]c2=S)ccc1OCc1ccc(F)cc1	-1%	3%	18µM*	-10%	?	7
O=C(NC(=S)NC1CCN(Cc2ccccc2)CC1)c1ccc(F)cc1	.	?	15µM*	-19%	?	-26
N#Cc1ccccc1S(=O)(=O)N1CCN(Cc2cc3c(cc2Br)OCCO3)CC1	.	-23%	?	-30%	16µM*	-1
Oc1ccc(-c2[nH]ncc2-c2cccc3cccnc23)c(O)c1	-1%	-23%	?	-11%	23µM*	-25
N#CC(C#N)=Cc1c[nH]c(=O)c(C#N)c1Nc1ccccc1	.	-1%	1%	-13%	1%	1
CCC(c1nnnn1-c1ccc2c(c1)OCCO2)N1CCN(c2ncccc2C(F)(F)F)CC1 (centres undefined)	.	.	18µM*	.	?	-7
COc1ccc(NC(=O)COC(=O)c2c(NC(C)=O)sc(C)c2C)cc1	.	-1%	?	-16%	?	3
O=C(NCCN1CCOCC1)C1(C(F)(F)F)C/C(=C/CCO)CCCO1 (centres undefined)	5%	6%	.	-2%	.	.
CC1(C(=O)NS(=O)(=O)C2CC2)CCCN(C(=O)c2ccccc2OC(F)(F)F)C1 (centres undefined)	.	4%	9.2µM*	2%	?	12
CCOC(=O)c1cc2c(ccn2C)n1CC(=O)N1CCC(Cc2ccccc2)CC1	12%	11µM*	18µM*	-33%	23µM*	-74*
CC1CCC(NC(=O)c2ccc(CS(=O)(=O)c3ccc(Cl)cc3)o2)CC1 (centres undefined)	3%	?	18µM*	5%	18µM*	.
CCN(CC)S(=O)(=O)c1ccc(C)c(NC(=S)N2CCN(C/C=C/c3ccccc3)CC2)c1	4%	?	12µM*	-23%	?	-7
